# Experiments:
# [1] = test system: FLT4
# [2] = test system: GRK1
# [3] = test system: T1, GRK3
# T1 construct: gene ADRBK2
# [4] = test system: T2, HASPIN
# T2 construct: gene GSG2
# [5] = test system: T3, IKK-beta
# T3 construct: gene IKBKB
# [6] = test system: T4, IKK-epsilon
# T4 construct: gene IKBKE
# [7] = test system: LATS2
# [8] = test system: INSR
# [9] = test system: JAK3(JH1domain-catalytic)
# [10] = test system: LATS1
# [11] = test system: LIMK2
# [12] = test system: T5, LOK
# T5 construct: gene STK10
# [13] = test system: LRRK2
# 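Further: kd values determined as follow-up on hits from a single-replicate KINOMEscan panel screen.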
compound,measurement,setting,value
Cn1cncc1C(=O)NC1CCN(c2ccnc(Nc3ccc(F)cc3)n2)C1 (stereo not shown) [GSK1379717],Kd,[1],> 10 µM
COC(=O)C(Cc1ccccc1)NC(=O)NC1CCN(c2ccnc(Nc3ccc(F)cc3)n2)C1 (stereo not shown) [GSK1379714],Kd,[2],> 10 µM
CNc1nc(-c2ccc3c(N)n[nH]c3c2)cc(N2C[C@@H](C(=O)Nc3ccccc3)CC[C@H]2C)n1 [GSK2298859],Kd,[2],> 10 µM
CS(=O)(=O)CCNCc1nc(-c2ccc3ncnc(Nc4ccc(OCc5ccccc5)c(Cl)c4)c3c2)cs1.Cl [GW582764],Kd,[3],> 10 µM
CC(C)c1cc(-c2ccc3c(N)n[nH]c3c2)nc(N)n1 [GSK2250882],Kd,[4],0.2 µM
COc1cccc(NC(=O)Nc2ccc(C)c(-c3ccc(C(=O)Nc4ccncc4)cc3)c2)c1 [GSK1398474],Kd,[5],> 10 µM
FC(F)(F)c1ccccc1-c1cc(-c2c[nH]nc2-c2ccccn2)ccn1 [GW679396],Kd,[6],> 10 µM
COc1ccc(Nc2nccc(N3CCC(NC(=O)C(C)c4ccc(Cl)cc4)CC3)n2)cc1 (stereo not shown) [GSK1379812],Kd,[6],> 10 µM
same,Kd,[7],> 10 µM
Cl.Cl.Cl.N#Cc1ccc(CCNc2nccc(-c3cccc(CN4CCNCC4)c3)n2)cc1 [GSK2137462],Kd,[8],> 10 µM
COc1cccc(C2=C(Nc3cc(Cl)c(O)c(Cl)c3)C(=O)NC2=O)c1 [SB-390767],Kd,[9],0.12 µM
Cc1c(Cn2c(C)c(C)n3c(=O)cc(N4CCOCC4)nc23)cccc1C(F)(F)F [GSK2328680],Kd,[10],> 10 µM
CC(=O)c1c(C)c2cnc(Nc3ccc(N4CCNCC4)cn3)nc2n(C2CCCC2)c1=O,Kd,[11],> 10 µM
CCn1c(-c2c(N)noc2C)nc2cnccc21 [SB-737856],Kd,[11],> 10 µM
CS(=O)(=O)Cc1ccc(Nc2nccc(-c3c(-c4cccc(NC(=O)C5CCCCC5)c4)nn4ncccc34)n2)cc1 [GSK350559],Kd,[12],0.36 µM
Cc1ccc(NC(=O)c2ccc(Cl)cc2)cc1-c1ccc(C(=O)Nc2ccncc2)cc1 [GSK1398467],Kd,[13],> 10 µM

# Source: publication PMC5540273 (PLoS ONE, 2017)
